Test results reported in PubChem BioAssay (NCATS).
Results filed as inconclusive are left out. Unmarked numbers belong to inactive results. The source made the active and inactive calls. Calls come from the whole dose curve; as a rule, active = well fitted inhibition curve with a large enough effect; inconclusive = small, poorly fitted or top-dose-only effect; inactive = no such curve, though single readings can be large or run the other way.
Potency is the fitted concentration of half-maximal effect.

Assay: qHTS Screen of the MIPE 4.0 Collection Against Ewings Sarcoma (TC71) (AID 1259253); note: nearly all actives have a fitted effect of over 40% in size;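 for viability (% of DMSO): 100% = DMSO-treated cells and 0% = medium-only wells without cells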
Settings: TC71 Ewing sarcoma viability, CellTiter-Glo, 48 h; series mostly up to 45.8 µM; viability (% of DMSO): at the top concentration
Description: There is a large unmet medical need for treatments for Ewing sarcoma, a pediatric sarcoma. We sought to identify compounds that inhibited Ewing sarcoma cells in vitro with the goal to then test promising drugs in two drug combinations in vitro to look for synergistic drug combinations. Promising combinations would then proceed to additional validation, including in vivo testing.
Using the NCATS developed oncology compound library called the Mechanism of Interrogation Plate (MIPE), four Ewing sarcoma cell lines were evaluated (TC32, TC71, RDES, EW8). Compounds, in a 12-point titration series, were incubated with cells for 48 hours and the read out was cell viability (CellTiter-Glo from Promega). These initial experiments were used to select appropriate concentrations of each single agent for subsequent two-drug matrix combinations such that the concentrations in the matrices would span both activity and non-activity.
Cells, in the log phase of growth, were seeded in 5 uL of RPMI plus 5% FBS, […] L-glutamine, 100 U/ml penicillin and 100 ug/ml streptomycin into 1536-well solid-bottom white tissue culture treated Greiner Bio One Plates (789173-F) using a MultiDrop Combi (Thermofisher Scientific) dispenser and a small sterile cassette. One column was media alone to be used as a :"no cells" control. The plates were then covered with sterilized stainless steel gasketed lids from Kalypsys. After allowing cells to attach for 4 hours, 23 nL of test compound or control (negative control DMSO and positive control 9.2 uM Bortezomib-final) were added from a 1536-well polypropylene compound source plate to each well using a 1536 head pin tool from Kalypsys. Cells were then incubated for 48 hours at 37C, 95% relative humidity and 5% CO2. After 48 hours, plates were removed from the incubator and 3 uL of CellTiter-Glo (Promega) was added using an Aurora Flying Reagent Dispenser Bioraptor. Plates were incubated at room temperature for 10 minutes prior to reading the luminescence on the Viewlux (PerkinElmer). The relative luciferase units are used to calculate the percent activity using the activity of DMSO in the cells and no cells columns for normalization of no inhibition and full inhibition respectively.
For C#CC1(O)CCC2C3CCC4=CC(=O)CCC4(C)C3CCC21C (stereo not given), the “viability (% of DMSO)” value was 119%.
For C=C[C@@H]1CN2CCC1C[C@H]2[C@H](O)c1ccnc2ccccc12 (stereo not given in full), the Potency was 20.9 µM (active).
With CC(=O)Nc1ccc(OC[C@](C)(O)C(=O)Nc2ccc([N+](=O)[O-])c(C(F)(F)F)c2)cc1 the “viability (% of DMSO)” value was 95.6%.
For C[C@@]12OC(=O)[C@]1([C@@H](O)[C@@H]1C=CCCC1)NC(=O)[C@H]2CCCl, the Potency was 0.0296 µM (active).
For CC(C)N[C@@H]1CCn2c(=O)[nH]c3cccc(c32)[C@@H]1O, the Potency was 8.33 µM (active).
With COc1cccc2c1[C@]13CCN(CC4CC4)[C@H](C2)[C@]1(OC)CCC(=O)C3 the “viability (% of DMSO)” value was 124%.
With C=C[C@@H]1CN2CCC1C[C@@H]2[C@@H](O)c1ccnc2ccccc12 (stereo not given in full) the Potency was 18.7 µM (active).
With CC(C)(C)[C@]1(O)C[C@@H]2OC(=O)C[C@@]23C(=O)O[C@@H]2OC(=O)[C@H](O)C213 (stereo not given in full) the Potency was 20.9 µM (active).
For COC[C@H]1OC(=O)c2coc3c2[C@@]1(C)C1=C(C3=O)[C@@H]2CC[C@H](O)[C@@]2(C)C[C@@H]1OC(C)=O, the Potency was 13.2 µM (active).
In the case of O=C(O)CNC(=O)c1c(O)c2ccccc2n(Cc2ccccc2)c1=O, the Potency is reported as 13.2 µM (active).
With C[C@H]([C@H](O)CCC(C)(C)O)[C@H]1CC[C@@]2(O)C3=CC(=O)[C@@H]4C[C@@H](O)[C@@H](O)C[C@]4(C)[C@@H]3CC[C@]12C the “viability (% of DMSO)” value was 128%.
For CCN(CC)C(=O)c1ccc(C2=CC3(CCNCC3)Oc3cccc(O)c32)cc1, the “viability (% of DMSO)” value was 112%.
For COC1=C[C@@H]2[C@@H]3Cc4ccc(OC)c(O)c4[C@]2(CCN3C)CC1=O, the Potency was 3.32 µM (active).
With C[C@@H]1[C@H](O)[C@@H](C)C=CC=CCCC=CC=CC=CC=C[C@H](O[C@H]2O[C@@H](C)[C@H](O)[C@@H](N)[C@@H]2O)CC2O[C@](O)(C[C@@H](O)[C@H](O)CC[C@@H](O)C[C@@H](O)C[C@@H](O)CC(=O)O[C@H]1C)C[C@H](O)[C@H]2C(=O)O the “viability (% of DMSO)” value was 129%.
With C[C@]12CC[C@H]3[C@@H](CCC4=CC(=O)CC[C@@]43C)[C@H]1CC[C@H]2O the “viability (% of DMSO)” value was 107%.
For Cc1nc(-c2ccc(-c3ccc(C(=O)N4CCc5cc6c(cc54)C4(CCN(C)CC4)CO6)cc3)c(C)c2)no1, the “viability (% of DMSO)” value was 132%.
In the case of CC1=NN=C(c2ccc(N)cc2)c2cc3c(cc2C1)OCO3, the “viability (% of DMSO)” value is reported as 126%.
For O=C(N[C@H]1CN2CCC1CC2)c1ccc(Cl)cc1, the Potency was 18.7 µM (active).
For CCOC(=O)c1cncn1[C@H](C)c1ccccc1, the “viability (% of DMSO)” value was 128%.
With CN(C)[C@@H]1C(=O)C(C(N)=O)=C(O)[C@@]2(O)C(=O)C3=C(O)c4c(O)cccc4[C@@](C)(O)[C@H]3[C@H](O)[C@@H]12 the “viability (% of DMSO)” value was 126%.
In the case of O=c1cccc2n1CC1CNC[C@H]2C1, the “viability (% of DMSO)” value is reported as 105%.
In the case of C[C@]12CC[C@H]3[C@@H](CCC4=CC(=O)CC[C@@]43C)[C@H]1CC[C@H]2OC(=O)CCC1CCCC1, the “viability (% of DMSO)” value is reported as 118%.
For CC1=C(O)C(=O)C=C2C1=CC=C1[C@@]2(C)CC[C@@]2(C)[C@@H]3C[C@](C)(C(=O)O)CC[C@]3(C)CC[C@]12C, the Potency was 1.18 µM (active).
For C=CCON=C(C[C@H]1O[C@@H]2O[C@]3(C)CC[C@@H]4[C@H](C)CC[C@@H]([C@H]1C)[C@@]24OO3)[C@H]1O[C@@H]2O[C@]3(C)CC[C@H]4[C@H](C)CC[C@@H]([C@@H]1C)[C@@]24OO3, the Potency was 0.418 µM (active).
For COc1cc2cc(c1Cl)N(C)C(=O)C[C@H](OC(=O)C(C)C)[C@]1(C)O[C@H]1[C@H](C)[C@@H]1C[C@@](O)(NC(=O)O1)[C@H](OC)C=CC=C(C)C2, the “viability (% of DMSO)” value was 23.9%.
With Cc1ccccc1-n1c(Cn2ncc3c(N)ncnc32)nc2cccc(C)c2c1=O the Potency was 16.6 µM (active).
For COCC1(CO)C(=O)C2CCN1CC2 (stereo not given), the Potency was 2.35 µM (active).
For COc1ccc2c(c[n+](C)c3c4cc5c(cc4ccc23)OCO5)c1OC, the Potency was 9.35 µM (active).
In the case of CCOP(=O)(OCC)C(C)NC(=O)N(CCCl)N=O (stereo not given), the “viability (% of DMSO)” value is reported as 133%.
For CCNC(=O)CC1N=C(c2ccc(Cl)cc2)c2cc(OC)ccc2-n2c(C)nnc21 (stereo not given), the Potency was 16.6 µM (active).
For C[C@@H]1CC[C@H]2[C@@H](C)C(=O)O[C@@H]3O[C@@]4(C)CC[C@H]1[C@]32OO4, the Potency was 3.72 µM (active).
With C[C@]12CC[C@H](O)CC1=CC[C@H]1[C@H]3CCC(=O)[C@@]3(C)CC[C@@H]12 the Potency was 18.7 µM (active).
For C1=C2CCCN[C@H]2[C@@H]2C[C@H]1[C@@H]1CCCCN1C2, the “viability (% of DMSO)” value was 118%.
For O=C1CCC[C@@H]2[C@H]3CCCN4CCC[C@@H](CN12)[C@@H]34, the “viability (% of DMSO)” value was 117%.
In the case of CCN1C[C@]2(OC(=O)c3ccccc3NC(C)=O)CC[C@H](OC)[C@@]34[C@H]5CC6[C@@H](OC)C[C@](O)(C(C[C@@H]23)[C@@H]14)[C@@]5(O)[C@@H]6OC, the “viability (% of DMSO)” value is reported as 121%.
With O=c1[nH]c2ccc(Cl)cc2c(N[C@@H]2CN3CCC2CC3)c1-c1nc2ccccc2[nH]1 the Potency was 0.0418 µM (active).
With CC[C@@]1(O)C(=O)OCc2c1cc1n(c2=O)Cc2cc3ccccc3nc2-1 the Potency was 0.0093 µM (active).
In the case of C[C@@H]1CC[C@@]2(OC1)O[C@H]1C[C@H]3[C@@H]4CC=C5C[C@@H](O[C@@H]6O[C@H](CO)[C@@H](O[C@@H]7O[C@@H](C)[C@H](O)[C@@H](O)[C@@H]7O)[C@H](O)[C@@H]6O[C@@H]6O[C@@H](C)[C@H](O)[C@@H](O)[C@@H]6O)CC[C@]5(C)[C@@H]4CC[C@]3(C)[C@@H]1[C@H]2C, the Potency is reported as 3.72 µM (active).
With COc1cc([C@@H]2c3cc4c(cc3[C@@H](O)C3COC(=O)C32)OCO4)cc(OC)c1O (stereo not given in full) the Potency was 0.0418 µM (active).
In the case of CCC(=O)OC1CCC2C3CCC4=CC(=O)CC[C@@]4(C)C3CC[C@]12C (stereo not given in full), the “viability (% of DMSO)” value is reported as 122%.
